PubChem BioAssay (NCI)
This is part of a sample that, as a whole, favours compounds with a hit. Of some 83,000 tested, about 20% had one in any assay.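 Single-dose data. Exposure time 48 hours. Values below 10 considered active.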 The source made the active and inactive calls.

Tests used:
Assay in all cases: NCI-60 one-dose screen, 48 h (100 = growth as untreated, 0 = no growth, -100 = all killed)
Details in all cases: 10 µM unless noted
T-47D breast = test system: T-47D breast
BT-549 breast = test system: BT-549 breast
MDA-MB-435 melanoma = test system: MDA-MB-435 melanoma
SW-620 colon = test system: SW-620 colon
MCF7 breast = test system: MCF7 breast
HCT-116 colon = test system: HCT-116 colon
HCC-2998 colon = test system: HCC-2998 colon
KM12 colon = test system: KM12 colon

Measured: growth

Cc1cn(-c2cc(NC(=O)c3cncc(C#Cc4cnc5ccc(O[C@H]6CCOC6)nn45)c3)cc(C(F)(F)F)c2)cn1
inactive: T-47D breast 98.2% | BT-549 breast 181% | MDA-MB-435 melanoma 76.5% | SW-620 colon 58.9% | MCF7 breast 44.6% | HCT-116 colon 44.2% | HCC-2998 colon 84.7% | KM12 colon 21.9%

C=CCn1c(SCC(=O)Nc2cccc(C(=O)/C=C/c3ccc(C)cc3)c2)nc2ccccc2c1=O
inactive: T-47D breast 67.3% | BT-549 breast 122% | MDA-MB-435 melanoma 68.6% | SW-620 colon 67.5% | MCF7 breast 26.5% | HCT-116 colon 13.7% | HCC-2998 colon 87.2% | KM12 colon 74.5%

C=C(C)[C@@H]1CC[C@]2(C(=O)ON)CC[C@]3(C)[C@H](CC[C@@H]4[C@@]5(C)C/C(=C/c6ccc(Br)cc6)C(=O)C(C)(C)[C@@H]5CC[C@]43C)[C@@H]12
inactive: T-47D breast 49.4% | BT-549 breast 96.9% | MDA-MB-435 melanoma 81.1% | SW-620 colon 81.7% | MCF7 breast 44.9% | HCT-116 colon 48.6% | HCC-2998 colon 82.9% | KM12 colon 69.9%

C/C(Cc1ccc(Cl)cc1)=C(/c1ccccc1)c1ccc(OCCN)cc1
inactive: T-47D breast 101% | BT-549 breast 95.3% | MDA-MB-435 melanoma 95.1% | SW-620 colon 102% | MCF7 breast 99.9% | HCT-116 colon 102% | HCC-2998 colon 99% | KM12 colon 103%

CN(C)c1ncc(/C=C2\SC(=S)N(Cc3ccccc3Cl)C2=O)s1
inactive: T-47D breast 96.9% | BT-549 breast 102% | MDA-MB-435 melanoma 103% | SW-620 colon 82.6% | MCF7 breast 92.1% | HCT-116 colon 40.5% | HCC-2998 colon 102% | KM12 colon 97.5%

CC(=O)NC(C)(C)C(=O)N1CCC[C@H]1C(=O)NC(C)(C)C(=O)N[C@@H](C)C(=O)NC(C)(C)C(=O)N[C@@H](C)C(=O)N[C@@H](CCC(N)=O)C(=O)NC(C)(C)C(=O)N[C@H](C(=O)NC(C)(C)C(=O)NCC(=O)N[C@@H](CC(C)C)C(=O)NC(C)(C)C(=O)N1CCC[C@H]1C(=O)N[C@H](C(=O)NC(C)(C)C(=O)NC(C)(C)C(=O)N[C@@H](CCC(N)=O)C(=O)N[C@@H](CCC(N)=O)C(=O)N[C@H](CO)Cc1ccccc1)C(C)C)C(C)C
inactive: T-47D breast 55.7% [4.25 µM] | BT-549 breast 23.5% [4.25 µM] | MDA-MB-435 melanoma 71% [4.25 µM] | SW-620 colon 91% [4.25 µM] | MCF7 breast 17% [4.25 µM] | HCT-116 colon 67.7% [4.25 µM] | HCC-2998 colon 70.3% [4.25 µM] | KM12 colon 98.2% [4.25 µM]

COc1c([C@@H](CC(C)C)OC(C)=O)ccc2c1C(=O)OCc1cc(C)cc(O)c1O2
inactive: T-47D breast 17.4% | BT-549 breast 31.3% | MDA-MB-435 melanoma 30% | SW-620 colon 20% | MCF7 breast 18.4% | HCT-116 colon 12.3% | HCC-2998 colon 35% | KM12 colon 30.7%

C/C(=C(/c1ccc(O)cc1)c1ccc(OCCN(C)C)cc1)c1ccc(Cl)cc1
active: SW-620 colon -32.9% | HCC-2998 colon 7.02%
inactive: T-47D breast 30.9% | BT-549 breast 73.7% | MDA-MB-435 melanoma 28.1% | MCF7 breast 15.7% | HCT-116 colon 25.6% | KM12 colon 44.8%

Clc1ccccc1/C=C/c1nn2c(-c3ccncc3)nnc2s1
inactive: T-47D breast 95% | BT-549 breast 107% | MDA-MB-435 melanoma 103% | SW-620 colon 108% | MCF7 breast 66.4% | HCT-116 colon 96.5% | HCC-2998 colon 101% | KM12 colon 110%

C/C(=N\NC(=O)CSc1nc2sc3c(c2c(=O)n1-c1ccccc1)CCC(C)C3)c1ccc(Cl)cc1 (configuration not stated)
inactive: T-47D breast 46.4% | BT-549 breast 36.8% | MDA-MB-435 melanoma 30.1% | SW-620 colon 31.6% | MCF7 breast 14% | HCT-116 colon 26.6% | HCC-2998 colon 45.4% | KM12 colon 25.1%

COc1ccc(Cn2cc3c(c2-c2ccccc2)CCCc2cnoc2-3)cc1[N+](=O)[O-]
active: MDA-MB-435 melanoma 1.77%
inactive: T-47D breast 67.7% | BT-549 breast 81% | SW-620 colon 41.3% | MCF7 breast 34.4% | HCT-116 colon 46.9% | HCC-2998 colon 85.7% | KM12 colon 49.4%

CS(=O)c1nccc(-c2c(-c3ccc(F)c(OCc4ccccc4)c3)nc3sccn23)n1 (configuration not stated)
active: T-47D breast -11.6% | MCF7 breast -44.7%
inactive: BT-549 breast 109% | MDA-MB-435 melanoma 104% | SW-620 colon 87.9% | HCT-116 colon 63.6% | HCC-2998 colon 50.4% | KM12 colon 77%

O=C1[C@H]2Cc3c([nH]c4ccccc34)[C@H](c3ccc(Cl)cc3)N2C(=O)CN1C1CCN(Cc2c(Cl)cccc2Cl)CC1
inactive: T-47D breast 62.5% | BT-549 breast 91.6% | MDA-MB-435 melanoma 77% | SW-620 colon 77% | MCF7 breast 19.1% | HCT-116 colon 37.8% | HCC-2998 colon 44.1% | KM12 colon 72.5%

O=C(CSc1nnc(-c2cccs2)n1-c1ccccc1)Nc1ccc(F)cc1
inactive: T-47D breast 84.7% | BT-549 breast 99.3% | MDA-MB-435 melanoma 80.8% | SW-620 colon 97.2% | MCF7 breast 91.9% | HCT-116 colon 86.3% | HCC-2998 colon 125% | KM12 colon 94.1%

CC(C)N=C(N/C(N)=N/c1nc2ccccc2s1)NC(C)C
inactive: T-47D breast 58.4% | BT-549 breast 70% | MDA-MB-435 melanoma 35.9% | SW-620 colon 33.3% | MCF7 breast 43.2% | HCT-116 colon 17.7% | HCC-2998 colon 76.9% | KM12 colon 65.9%

CCNCCCn1c2c(c3cc(OC)c(OC)cc3c1=O)C(=O)c1cc(OC)cnc1-2
active: T-47D breast -0.933% | MCF7 breast 8.05% | HCT-116 colon 0.589%
inactive: BT-549 breast 27.3% | MDA-MB-435 melanoma 38% | SW-620 colon 37.1% | HCC-2998 colon 43.4% | KM12 colon 45.4%

COc1ccc(NC2=C(Cl)C(=O)C(C)=C(C)C2=O)cc1
inactive: BT-549 breast 110% | MDA-MB-435 melanoma 106% | SW-620 colon 94.3% | MCF7 breast 75.9% | HCT-116 colon 63.4% | HCC-2998 colon 101% | KM12 colon 72.3%
active: T-47D breast -2.17%

COc1ccc(-c2nc3cc(Cl)c(Cl)cc3n2CC(=O)N=Nc2c(O)[nH]c3ccc(Cl)cc23)cc1
active: T-47D breast -14.4% | HCT-116 colon 7.71%
inactive: BT-549 breast 25.8% | MDA-MB-435 melanoma 16.9% | SW-620 colon 32.1% | MCF7 breast 40% | HCC-2998 colon 29.8% | KM12 colon 59%

COc1cc(C2CC(c3ccc(Nc4nc(NCCO)nc(Nc5ccc(Cl)cc5)n4)cc3)=Nc3c(N)nc(N)nc3N2)cc(OC)c1OC (configuration not stated)
inactive: T-47D breast 54.5% | BT-549 breast 52.1% | MDA-MB-435 melanoma 74.6% | SW-620 colon 51.6% | MCF7 breast 42.7% | HCT-116 colon 23.6% | HCC-2998 colon 94.5% | KM12 colon 61.9%

Cn1cc(-c2nn3cc(-c4cccnc4)nc3s2)c2ccccc21
inactive: T-47D breast 27.7% | BT-549 breast 22.2% | SW-620 colon 17.1% | MCF7 breast 15.8% | HCT-116 colon 16.8% | HCC-2998 colon 60.2% | KM12 colon 29.6%
active: MDA-MB-435 melanoma -39.1%

O=C1/C(=C/c2ccc([N+](=O)[O-])cc2)SC(=Nc2ccccc2)N1Nc1ccccc1
inactive: T-47D breast 56.2% | BT-549 breast 95.6% | MDA-MB-435 melanoma 71.1% | SW-620 colon 43.2% | MCF7 breast 44.1% | HCT-116 colon 26.9% | HCC-2998 colon 85.3% | KM12 colon 77.5%

CC(=O)NC(C)(C)C(=O)N[C@@H](C)C(=O)NC(C)(C)C(=O)N[C@@H](C)C(=O)NC(C)(C)C(=O)N[C@@H](C)C(=O)N[C@@H](CCC(N)=O)C(=O)NC(C)(C)C(=O)N[C@H](C(=O)NC(C)(C)C(=O)NCC(=O)N[C@@H](CC(C)C)C(=O)NC(C)(C)C(=O)N1CCC[C@H]1C(=O)N[C@H](C(=O)NC(C)(C)C(=O)NC(C)(C)C(=O)N[C@@H](CCC(N)=O)C(=O)N[C@@H](CCC(N)=O)C(=O)N[C@H](CO)CC1CCCCC1)C(C)C)C(C)C
inactive: T-47D breast 25% [5 µM] | SW-620 colon 37.1% [5 µM] | MCF7 breast 17.2% [5 µM] | HCT-116 colon 49.3% [5 µM] | HCC-2998 colon 49.9% [5 µM] | KM12 colon 63.3% [5 µM]
active: BT-549 breast -4.41% [5 µM] | MDA-MB-435 melanoma 9.46% [5 µM]

N=c1c2cc(-c3ccccc3)oc2ncn1/N=C/c1ccccc1
inactive: T-47D breast 94% | BT-549 breast 92.1% | SW-620 colon 60.1% | MCF7 breast 50.4% | HCT-116 colon 65% | HCC-2998 colon 99% | KM12 colon 59%
active: MDA-MB-435 melanoma 7.67%

COC(=O)[C@@]1(C)CC[C@]2(C)CC[C@]3(C)C(=CC(=O)[C@@H]4[C@@]5(C)Cc6c(n(CC#CCN7CCN(C)CC7)c7ccccc67)C(C)(C)[C@@H]5CC[C@]43C)[C@@H]2C1
inactive: T-47D breast 84.8% | BT-549 breast 90.5% | MDA-MB-435 melanoma 40.3% | HCC-2998 colon 94.8% | KM12 colon 52.8%
active: SW-620 colon -63.4% | MCF7 breast -32.4% | HCT-116 colon -28.7%

CS(=O)c1nccc(-c2c(-c3ccc(F)c(OCc4ccc(F)cc4)c3)nc3sccn23)n1 (configuration not stated)
inactive: BT-549 breast 102% | MDA-MB-435 melanoma 100% | SW-620 colon 73% | HCT-116 colon 19.7% | HCC-2998 colon 10.2% | KM12 colon 54.5%
active: T-47D breast -37.3% | MCF7 breast -50.1%

CCOC(=O)C1=C(C)N=C2Sc3ccccc3N2C1c1ccccc1 (configuration not stated)
inactive: T-47D breast 76.6% | BT-549 breast 92.2% | MDA-MB-435 melanoma 102% | SW-620 colon 92.2% | MCF7 breast 106% | HCT-116 colon 65% | HCC-2998 colon 97.1% | KM12 colon 93.9%

CCC(CC)n1c(=O)c(SC2=NC3C(NN2)N(CC)C(=O)N3CC)c(C(=O)O)c2ccccc21 (configuration not stated)
inactive: T-47D breast 68.4% | SW-620 colon 21.7% | MCF7 breast 17.4% | HCC-2998 colon 24% | KM12 colon 20.7%
active: BT-549 breast -21.6% | MDA-MB-435 melanoma 0.0073% | HCT-116 colon 6.91%

Nc1nc(-c2cccc([N+](=O)[O-])c2)c(N=Nc2ccccc2[N+](=O)[O-])s1
active: SW-620 colon 6.99% | HCT-116 colon -13.8%
inactive: T-47D breast 42.3% | BT-549 breast 34.4% | MDA-MB-435 melanoma 67.7% | MCF7 breast 82.2% | HCC-2998 colon 84.9% | KM12 colon 54.2%

O=c1cc(-c2ccccc2)nc2sc(-c3c[nH]c4ccc(F)cc34)nn12
inactive: T-47D breast 27.2% | BT-549 breast 56.7% | MDA-MB-435 melanoma 63.7% | SW-620 colon 60.9% | MCF7 breast 57.9% | HCT-116 colon 57.2% | HCC-2998 colon 83.4% | KM12 colon 84.2%
